Test results published in PubChem BioAssay.
Calls of active or inactive are those of the source.

Legend:
[1] = anti-His antibody binders, primary screen, artefact control for SMM control protein annotation, biochemical, small-molecule microarray, 635 nm fluorescence (AID 1128); settings: anti-His Alexa647 antibody binding, higher = more signal;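 also: score merges feature fluorescence with signal-to-noise for each printed compound spot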
[2] = test system: Human papillomavirus type 1a E7 protein (residues 1-88); assay: HPV1a E7 small-molecule binders, primary screen, biochemical, small-molecule microarray, residues 1-88, 635 nm (AID 1129); settings: small-molecule microarray binding, fluorescence 635 nm; higher = more signal
[3] = biological target: Focal adhesion kinase 1 (Homo sapiens) (UniProt Q05397); assay: small-molecule microarray binders of FAK, primary screen, biochemical, 635/667 nm fluorescence, BSA, DTT (AID 1130); settings: PTK2 binding, 635 nm fluorescence, higher = more signal;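 also: composite of spot emission at 667 nm and signal to noise over triplicate slides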
[4] = test system: Fibrinogen (Alexa647-labelled); assay: fibrinogen binders on compound microarrays, profiling panel, artefact control for SMM control-protein annotation, biochemical, small-molecule microarray, 635/667 nm fluorescence (AID 1131); settings: fibrinogen-A647 binding fluorescence, higher = more signal;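 also: z-score merges 667 nm fluorescence with per-spot signal-to-noise over triplicate slides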
[5] = biological target: Follistatin (Homo sapiens) (UniProt P19883); assay: follistatin binders on small-molecule microarrays, primary screen, biochemical, small-molecule microarray, 635/667 nm fluorescence (AID 1132); settings: FST binding, 635 nm fluorescence, higher = more signal
[6] = biological target: Fibroblast growth factor 2 (Homo sapiens) (UniProt P09038); assay: FGF2 binders on small-molecule microarrays, primary screen, biochemical, small-molecule microarray, 635/667 nm fluorescence (AID 1133); settings: small-molecule microarray binding, FGF2, fluorescence 635/667; higher = more signal
[7] = mitochondrial membrane potential change in A549 cells, profiling panel, cell-based, JC-1 fluorescence, basal, 24 h, 100 nL (AID 1138); settings: higher = more signal;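 also: A549 lung adenocarcinoma cells under basal conditions with no added stimulus; test concentration not given here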
Lefty1 = Lefty1 binders on small-molecule microarrays, primary screen, biochemical, small-molecule microarray, 635/667 nm fluorescence (AID 1139); settings: small-molecule microarray binding, fluorescence 635/667; higher = more signal
[8] = test system: wheat germ agglutinin (Triticum aestivum), Alexa647-labelled; assay: wheat germ agglutinin binders on compound microarrays, profiling panel, artefact control for SMM control-protein annotation, biochemical, small-molecule microarray, 635/667 nm fluorescence (AID 1140); settings: WGA-A647 binding, 635 nm fluorescence, higher = more signal;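 also: score merges 667 nm feature emission with signal to noise over triplicate slides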
[9] = biological target: Luciferin 4-monooxygenase (Photinus pyralis) (UniProt P08659); assay: firefly luciferase enzyme inhibitors, primary screen, biochemical, luminescence, purified enzyme, 2006 set (AID 1141); settings: SteadyGlo luminescence, 30 min, higher = more signal, called active from +8 up or from −8 down;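 also: cell-free assay with purified firefly luciferase at 100 ng per well in PBS; test concentration not given here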
Luciferin 4-monooxygenase (Photinus pyralis), sequence (P08659 whole entry, looked up): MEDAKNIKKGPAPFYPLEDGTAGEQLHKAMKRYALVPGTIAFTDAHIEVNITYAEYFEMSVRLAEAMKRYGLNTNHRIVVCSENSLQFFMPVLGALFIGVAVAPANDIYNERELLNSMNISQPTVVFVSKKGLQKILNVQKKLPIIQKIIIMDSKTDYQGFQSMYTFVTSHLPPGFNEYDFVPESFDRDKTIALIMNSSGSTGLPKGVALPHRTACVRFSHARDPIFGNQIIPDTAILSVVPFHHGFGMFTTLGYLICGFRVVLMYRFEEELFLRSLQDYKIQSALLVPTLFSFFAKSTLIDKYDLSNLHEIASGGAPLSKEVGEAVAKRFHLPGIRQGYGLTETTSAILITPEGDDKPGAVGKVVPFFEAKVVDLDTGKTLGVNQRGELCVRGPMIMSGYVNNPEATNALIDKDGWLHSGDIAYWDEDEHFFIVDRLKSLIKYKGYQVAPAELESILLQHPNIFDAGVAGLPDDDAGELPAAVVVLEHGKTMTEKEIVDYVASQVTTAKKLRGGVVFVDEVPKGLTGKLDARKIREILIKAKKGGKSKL

Follistatin (Homo sapiens), sequence (P19883 whole entry, looked up): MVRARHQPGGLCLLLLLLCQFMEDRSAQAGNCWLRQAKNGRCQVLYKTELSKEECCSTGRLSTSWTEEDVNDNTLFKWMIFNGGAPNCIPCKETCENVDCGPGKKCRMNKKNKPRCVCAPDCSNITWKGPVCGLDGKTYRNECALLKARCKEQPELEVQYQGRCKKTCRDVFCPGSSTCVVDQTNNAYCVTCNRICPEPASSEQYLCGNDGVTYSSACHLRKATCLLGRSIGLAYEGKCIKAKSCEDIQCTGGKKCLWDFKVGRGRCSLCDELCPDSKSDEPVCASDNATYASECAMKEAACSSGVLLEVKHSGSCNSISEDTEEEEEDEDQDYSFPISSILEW
Focal adhesion kinase 1 (Homo sapiens), sequence (Q05397 whole entry, looked up): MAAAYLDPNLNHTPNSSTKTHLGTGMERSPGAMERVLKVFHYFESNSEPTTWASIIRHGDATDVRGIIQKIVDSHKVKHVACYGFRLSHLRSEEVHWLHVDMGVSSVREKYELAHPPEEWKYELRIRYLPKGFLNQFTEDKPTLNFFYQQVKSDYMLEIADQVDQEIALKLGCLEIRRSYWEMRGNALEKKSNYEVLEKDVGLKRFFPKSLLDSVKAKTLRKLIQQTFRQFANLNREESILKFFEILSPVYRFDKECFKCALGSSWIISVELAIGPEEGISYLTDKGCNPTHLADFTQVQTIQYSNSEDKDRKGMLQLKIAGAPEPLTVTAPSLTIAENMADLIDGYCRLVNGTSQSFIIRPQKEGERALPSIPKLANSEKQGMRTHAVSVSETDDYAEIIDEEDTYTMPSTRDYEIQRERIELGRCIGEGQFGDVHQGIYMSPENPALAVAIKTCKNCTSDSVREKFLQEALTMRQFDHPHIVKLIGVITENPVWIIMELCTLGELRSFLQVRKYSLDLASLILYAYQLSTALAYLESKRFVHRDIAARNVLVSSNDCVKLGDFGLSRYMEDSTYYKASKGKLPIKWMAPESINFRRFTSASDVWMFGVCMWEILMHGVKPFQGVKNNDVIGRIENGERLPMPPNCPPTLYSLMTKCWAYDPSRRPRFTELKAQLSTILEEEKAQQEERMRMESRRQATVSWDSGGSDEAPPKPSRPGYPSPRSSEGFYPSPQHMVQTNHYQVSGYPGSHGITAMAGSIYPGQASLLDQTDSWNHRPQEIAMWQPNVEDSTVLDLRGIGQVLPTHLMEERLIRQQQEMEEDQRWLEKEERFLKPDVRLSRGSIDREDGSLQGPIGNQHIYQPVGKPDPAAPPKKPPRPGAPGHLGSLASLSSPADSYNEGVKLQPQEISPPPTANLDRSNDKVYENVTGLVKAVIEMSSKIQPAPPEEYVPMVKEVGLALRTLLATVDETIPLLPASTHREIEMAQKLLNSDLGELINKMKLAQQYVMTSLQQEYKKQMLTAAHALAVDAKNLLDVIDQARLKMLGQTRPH
Fibroblast growth factor 2 (Homo sapiens), sequence (P09038 whole entry, looked up): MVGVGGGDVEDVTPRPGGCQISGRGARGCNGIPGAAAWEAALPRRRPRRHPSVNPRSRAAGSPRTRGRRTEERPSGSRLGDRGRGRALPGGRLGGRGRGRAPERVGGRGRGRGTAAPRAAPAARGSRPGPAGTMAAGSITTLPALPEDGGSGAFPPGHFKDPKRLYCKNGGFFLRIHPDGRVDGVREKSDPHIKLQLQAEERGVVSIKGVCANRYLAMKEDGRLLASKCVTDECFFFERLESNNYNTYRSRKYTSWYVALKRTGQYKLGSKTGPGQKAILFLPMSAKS

Row | SMILES | composite z-score [1] | composite z-score [2] | composite z-score [3] | composite z-score [4] | composite z-score [5] | composite z-score [6] | z-score [7] | composite z-score (Lefty1) | composite z-score [8] | z-score [9]
1 | CCN1C(=O)[C@H]2[C@H]3[C@H](O)[C@H](O)CC(=NO[C@@H](C)c4cn([C@H](CO)Cc5ccccc5)nn4)[C@@H]3CC[C@H]2C1=O | 3.32 | 1.11 | -0.0643 | 0.752 | 0.579 | 0.894 | -0.719 | 0.926 | 1.05 | 0.465 (inactive)
2 | COC(=O)CC=C[C@H](C)[C@@H](OCc1cccc(Br)c1)[C@@H](C)[C@H](OC)C1CCCCC1 | 0.0864 | -1.06 | -0.484 | -1.74 | 0.22 | -0.0877 | 1.74 | 0.525 | 0.325 | -3.27 (inactive)
3 | CCC(=O)[C@@]1(O)C(=O)N2C(=C3C(=O)OCC[C@@H]31)N(Cc1ccccc1)C(C)=C(C(=O)OC)[C@H]2c1ccccc1 | 0.188 | 0.405 | 1.08 | 0.375 | 0.538 | 0.465 | 0.523 | 0.436 | 0.0183 | -0.901 (inactive)
4 | CO[C@H]1COC(=O)CCC[C@@H](C)[C@H](OC)COC(=O)[C@@H]2CCCN2C(=O)CC=C[C@@H]1C | -0.278 | -0.779 | -0.682 | -0.759 | 1.33 | 1.18 | -0.738 | 1.44 | -0.207 | 1.19 (inactive)
5 | CC(C)=CCCC(C)=CCON=C1C[C@@H](O)[C@@H](O)[C@@H]2[C@@H]3C(=O)N(Cc4ccccc4)C(=O)[C@@H]3CC[C@H]12 | 0.267 | 1.2 | 0.171 | 0.476 | 0.669 | 0.736 | -0.566 | 0.751 | 0.283 | 0.71 (inactive)
6 | CCOC(=O)[C@H](CC(C)C)NC(=O)CCC1CC(OC(=O)NCc2cccc3ccccc23)CC2(CCCC(COC(=O)NCC3CCCCC3)O2)O1 (stereo not given in full) | 0.685 | 1.13 | -0.368 | 0.297 | 0.62 | 0.594 | -1.07 | 0.733 | 0.0121 | 1 (inactive)
7 | O=C1[C@H]2[C@H]3[C@H](O)[C@H](O)CC(=NOC[C@@H](O)COCc4ccco4)[C@H]3CC[C@H]2C(=O)N1C[C@@H]1CCCO1 | 0.605 | 0.225 | -0.173 | -1.27 | 0.987 | 1.61 | -0.644 | 1.34 | -0.23 | 1.02 (inactive)
8 | COC(=O)CC=C[C@@H](C)[C@@H](C=NO[C@H](C)c1cn([C@@H]2COC[C@H]2O)nn1)NS(=O)(=O)c1ccc(C)cc1 | 1.41 | -0.0194 | -0.217 | 0.533 | 1.08 | 0.845 | 0.109 | 1.26 | 0.521 | 0.316 (inactive)
9 | COC(=O)[C@@H]1CC[C@H](C)[C@@H](c2ccc(C)cc2)N1C(=O)c1ccc(C=NO[C@H](C)c2cn([C@@H]3COC[C@H]3O)nn2)cc1 | -0.684 | 1.13 | 0.155 | 0.677 | 0.353 | 0.502 | -0.662 | 0.551 | 0.145 | 0.411 (inactive)
10 | CO[C@H]1COC(=O)CC=C[C@H](C)[C@@H](OC)COC(=O)[C@H](C)COC(=O)CC=C[C@@H]1C | 0.487 | -0.759 | -0.309 | -0.899 | 1.36 | 1.36 | 1.13 | 1.12 | -0.844 | -0.913 (inactive)
11 | C#CCCCON=C1C[C@@H](O)[C@@H](O)[C@@H]2[C@@H]3C(=O)N(Cc4ccccc4)C(=O)[C@@H]3CC[C@@H]12 | 0.309 | -0.032 | 0.0147 | -0.691 | -0.0389 | 0.0054 | 0.477 | 0.19 | 0.249 | 0.807 (inactive)
12 | CO[C@H]1COC(=O)[C@H](C)NC(=O)[C@@H](C)COC(=O)[C@H]2CCCN2C(=O)CC=C[C@H]1C | -0.395 | 0.185 | 0.0089 | -0.157 | 0.593 | 0.806 | -0.392 | 0.632 | -0.375 | 0.574 (inactive)
13 | C#CCCCON=C1C[C@@H](O)[C@@H](O)[C@@H]2[C@@H]3C(=O)N(C(C)(C)C)C(=O)[C@@H]3CC[C@@H]12 | -0.331 | -0.175 | 0.324 | 0.139 | -1.54 | -0.92 | -0.289 | -1.28 | 0.171 | 0.648 (inactive)
14 | Cc1cc2c(c(=O)o1)[C@@H](O)[C@H]1O[C@H]1C2=O | 0.432 | 0.281 | 0.123 | -0.116 | 0.629 | 0.374 | -1.32 | 1.32 | 0.201 | 0.476 (inactive)
15 | CO[C@@H]1C=CCC(=O)N2CCC[C@H]2C(=O)OC[C@@H](C)C(=O)OC[C@H]1C | 0.21 | -0.565 | -0.267 | -0.294 | 1.34 | 1.33 | 2.01 | 0.925 | -0.7 | -1.1 (inactive)
16 | CC(=O)OC[C@H]1OC(ON=CC[C@@H]2C=C[C@H](OC(C)=O)[C@@H](COC(C)=O)O2)[C@H](OC(C)=O)[C@@H](OC(C)=O)[C@@H]1OC(C)=O (stereo not given in full) | 2.8 | 0.268 | 0.282 | 0.106 | -0.494 | 0.0994 | -0.99 | -0.101 | -0.223 | 1.11 (inactive)

Row | SMILES | composite z-score [1] | composite z-score [2] | composite z-score [3] | composite z-score [4] | composite z-score [5] | composite z-score [6] | z-score [7] | composite z-score (Lefty1) | composite z-score [8] | z-score [9]
17 | C=CC[C@@H]1C=C[C@H](ON=C[C@@H](C)[C@H](OCc2ccccc2)C(C)C)[C@@H](CO)O1 | -0.304 | -0.324 | -0.472 | -1.67 | -0.386 | -0.178 | -0.922 | 0.521 | -0.0625 | 0.888 (inactive)
18 | CO[C@H]1COC(=O)CC=C[C@@H](C)[C@H](OC)COC(=O)CCC[C@@H]1C | 0.165 | -0.289 | -0.735 | -0.511 | 0.776 | 1.15 | -0.738 | 0.945 | -0.173 | 1.09 (inactive)
19 | CCN1C(=O)[C@H]2[C@H]3[C@H](O)[C@H](O)CC(=O)[C@@H]3CC[C@H]2C1=O | 0.562 | 0.899 | -0.049 | 0.583 | 0.468 | 0.226 | 1.39 | 0.547 | 0.187 | -0.497 (inactive)
20 | COC(=O)[C@H]1O[C@@H](c2c(OC)c(OC)c(C)c(OC)c2OC)[C@H](C)[C@@H](O)[C@H]1C | 0.377 | 0.998 | 0.169 | 0.902 | 0.694 | 0.577 | 0.274 | 1.08 | 0.526 | -0.246 (inactive)
21 | O=C1CCCC=C1C(O)CCOC(c1ccccc1)(c1ccccc1)c1ccccc1 (stereo not given) | -0.545 | -0.228 | -0.0057 | -0.302 | 0.0573 | 0.058 | -0.228 | 0.458 | -0.129 | -0.395 (inactive)
22 | COc1cc(O)c(C(=O)C=Cc2ccc3c(c2)OCO3)c(OC)c1 | -0.132 | -1.44 | 0.0276 | 0.0337 | 0.4 | -0.19 | 0.209 | 0.707 | 0.393 | -5.1 (inactive)
23 | COC(=O)[C@H](C)NC(=O)CCC1CC(OC(=O)NCCc2ccc(F)cc2)CC2(CCCC(COC(=O)NCCC(C)C)O2)O1 (stereo not given in full) | 0.959 | 0.168 | 0.0069 | 0.939 | 0.577 | 0.761 | 2.09 | 0.899 | 0.323 | -0.447 (inactive)
24 | CCOC(=O)[C@H](CC(C)C)NC(=O)CCC1CC(OC(=O)NCc2cccc3ccccc23)CC2(CCCC(COC(=O)NCc3cccc(C(F)(F)F)c3)O2)O1 (stereo not given in full) | -0.206 | 0.492 | -0.0868 | 0.52 | 0.312 | 0.231 | 0.841 | 0.42 | 0.0501 | 0.421 (inactive)
25 | CCOC(=O)NN=C1C[C@@H](O)[C@@H](O)[C@@H]2[C@@H]3C(=O)N(C(C)(C)C)C(=O)[C@@H]3CC[C@H]12 | 0.322 | 0.215 | 0.064 | 0.0959 | 0.903 | 0.647 | 0.233 | 0.279 | -0.0123 | 0.0659 (inactive)
26 | C[C@@H]1CC[C@H]2C(=O)O[C@@H](COc3ccc(C(C)(C)C)cc3)CN2[C@@H]1c1ccc(Br)cc1 | 2.71 | -0.741 | 0.225 | 0.172 | -0.0473 | -0.62 | 0.841 | -0.255 | -0.383 | -0.864 (inactive)
27 | COc1cccc([C@@H]2Oc3ccc(OC)cc3C(=O)[C@H]2O)c1 | 0.575 | 0.193 | 0.0207 | 0.823 | 0.536 | 0.449 | -1.54 | 0.678 | -0.173 | -1.6 (inactive)
28 | COC(=O)CC=C[C@@H](C)[C@@H](C=NO[C@@H](C)c1cc(-c2c(C)cc(C)cc2C)no1)NS(=O)(=O)c1ccc(C)cc1 | -1.02 | -0.888 | -0.0927 | -0.494 | -1.58 | -1.44 | -0.0778 | -1.55 | -0.665 | 1.14 (inactive)
29 | CC(C)(C)N1C(=O)[C@H]2[C@H]3[C@H](O)C=CC(=O)[C@@H]3CC[C@H]2C1=O | 0.204 | 0.025 | -0.258 | 0.347 | 0.39 | 0.255 | 0.109 | 0.461 | 0.0896 | -0.753 (inactive)
30 | O=C(NN=C1C[C@@H](O)[C@@H](O)[C@@H]2[C@@H]3C(=O)N(C4CCCCC4)C(=O)[C@@H]3CC[C@H]12)OCc1ccccc1 | -0.156 | -0.387 | -0.132 | -0.195 | -0.516 | -0.443 | 0.293 | -0.422 | 0.505 | -0.0704 (inactive)
31 | CCOC(=O)[C@H](Cc1ccccc1)NC(=O)CCC1CC(OC(=O)NCCc2ccc(F)cc2)CC2(CCCC(COC(=O)NCCc3ccccc3OC)O2)O1 (stereo not given in full) | 0.949 | 1.15 | 0.165 | 0.916 | 0.818 | 0.888 | -0.366 | 1.11 | 0.441 | 0.451 (inactive)
